From PubChem BioAssay (NCI) come the findings set out here.

Several values for one entry are separate records, joined by “and”; a condition that tells them apart may be missing. Identical values can stand only once. The panel holds about 83,000 compounds, 20% with a hit somewhere; the sample as a whole holds those more often.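 Single-concentration screen, 48 h exposure, 96-well plates. Endpoint: percent growth. Below 10 = active.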 Activity calls are given as the source filed them.

Some test systems named below: T-47D breast; BT-549 breast; MDA-MB-435 melanoma; SW-620 colon; MCF7 breast; HCT-116 colon; KM12 colon; HCC-2998 colon.
Test in all cases: NCI-60 one-dose screen, 48 h (100 = growth as untreated, 0 = no growth, -100 = all killed)

Turning to `CCCCCCCCCCCCCCCCCCOCC(COP(=O)([O-])OCC[N+](C)(C)C)OC` (centres undefined), the growth in the experiment with T-47D breast (10 µM) was 88% (inactive); in the experiment with BT-549 breast (10 µM) it was 97.1% (inactive); in the experiment on MDA-MB-435 melanoma (10 µM), 103% (inactive); in the experiment on SW-620 colon (10 µM), 70.1% (inactive); with MCF7 breast (10 µM), 81.4% (inactive); in the experiment on HCT-116 colon (10 µM), 65.1% (inactive). Moreover, the growth in the experiment with KM12 colon (10 µM) is 29.7% (inactive).

With `CCN1/C(=C/C=C/C=C/c2sc3ccccc3[n+]2CC)Sc2ccccc21`, the growth with T-47D breast (10 µM) is -32.2% (active); in the experiment on MDA-MB-435 melanoma (10 µM) it was -76.9% (active); with SW-620 colon (10 µM), -31.1% (active); with MCF7 breast (10 µM), -44.2% (active); in the experiment with HCT-116 colon (10 µM) it was -25.9% (active); in the experiment with HCC-2998 colon (10 µM) it was -88.5% (active). In the experiment with KM12 colon (10 µM), the growth is -88.3% (active).

In the case of `Cc1cc(NS(=O)(=O)c2ccc(N=Nc3cc(N=Nc4ccc(S(=O)(=O)Nc5cc(C)nc(C)n5)cc4)c4c(NC(=O)C(Cl)Cl)cccc4c3OC(=O)C(Cl)Cl)cc2)nc(C)n1` (tested in a mixture with another compound), the growth was 101% (inactive) and 87.1% (inactive) with T-47D breast (10 µM); 111% (inactive) and 99.7% (inactive) in the experiment on BT-549 breast (10 µM); 101% (inactive) and 111% (inactive) in the experiment on MDA-MB-435 melanoma (10 µM); 122% (inactive) and 104% (inactive) with SW-620 colon (10 µM); 94.4% (inactive) and 78% (inactive) in the experiment on MCF7 breast (10 µM); 105% (inactive) and 95.2% (inactive) with HCT-116 colon (10 µM). The growth in the experiment with HCC-2998 colon (10 µM) is 107% (inactive) and 111% (inactive); in the experiment with KM12 colon (10 µM), 107% (inactive) and 106% (inactive).

In the case of `CS(=O)(=O)OC1CC(n2ccc(=O)[nH]c2=O)OC1COC(c1ccccc1)(c1ccccc1)c1ccccc1` (centres undefined), the growth with T-47D breast (10 µM) is 96.7% (inactive); in the experiment with MDA-MB-435 melanoma (10 µM), 125% (inactive); in the experiment on SW-620 colon (10 µM), 105% (inactive); in the experiment on MCF7 breast (10 µM), 97.3% (inactive); in the experiment with HCT-116 colon (10 µM) it was 92.9% (inactive); in the experiment on HCC-2998 colon (10 µM), 106% (inactive). In addition, the growth with KM12 colon (10 µM) was 93.5% (inactive).

Take `O=C1NC(=O)c2cc([N+](=O)[O-])ccc21`: the growth in the experiment with T-47D breast (10 µM) is 103% (inactive); in the experiment on BT-549 breast (10 µM) it was 123% (inactive); with MDA-MB-435 melanoma (10 µM), 105% (inactive); with SW-620 colon (10 µM), 103% (inactive); in the experiment with MCF7 breast (10 µM), 107% (inactive); in the experiment on HCT-116 colon (10 µM), 116% (inactive). In addition, the growth was 102% (inactive) in the experiment with HCC-2998 colon (10 µM) and 110% (inactive) with KM12 colon (10 µM).

Turning to `CCO/C=C1\SC(=S)N(c2cccc(O)c2)C1=O`, the growth was 87.4% (inactive) in the experiment with T-47D breast (10 µM); 102% (inactive) in the experiment on MDA-MB-435 melanoma (10 µM); 112% (inactive) in the experiment on SW-620 colon (10 µM); 84.1% (inactive) with MCF7 breast (10 µM); 96.9% (inactive) with HCT-116 colon (10 µM); 111% (inactive) in the experiment on HCC-2998 colon (10 µM). Besides, the growth with KM12 colon (10 µM) was 97.2% (inactive).

With `COC(=O)C1=COC(C)C2C[n+]3ccc4c([nH]c5ccccc54)c3CC12` (centres undefined), the growth in the experiment with T-47D breast (10 µM) was 100% (inactive) and 91.5% (inactive); in the experiment on MDA-MB-435 melanoma (10 µM) it was 106% (inactive) and 109% (inactive); in the experiment on SW-620 colon (10 µM) it was 100% (inactive) and 84% (inactive); in the experiment on MCF7 breast (10 µM), 96% (inactive) and 79.2% (inactive); in the experiment with MCF7 breast (100 µM) it was 28.2% (inactive) and 1% (active); in the experiment with HCT-116 colon (10 µM), 98.4% (inactive) and 99.5% (inactive). Moreover, the growth in the experiment with HCC-2998 colon (10 µM) is 111% (inactive) and 94.1% (inactive); in the experiment on KM12 colon (10 µM) it was 102% (inactive) and 97.8% (inactive).

On to `O=c1ccn(C2CC(O)C(COC(c3ccccc3)(c3ccccc3)c3ccccc3)O2)c(=O)[nH]1` (centres undefined), for which the growth in the experiment with T-47D breast (10 µM) was 84.7% (inactive); in the experiment with T-47D breast (100 µM), 25.7% (inactive); in the experiment on BT-549 breast (10 µM), 84.2% (inactive); in the experiment with BT-549 breast (100 µM), 13.9% (inactive); with MDA-MB-435 melanoma (10 µM), 76.1% (inactive); in the experiment with MDA-MB-435 melanoma (100 µM), 45% (inactive). Moreover, the growth is 99.4% (inactive) with SW-620 colon (10 µM); 62.2% (inactive) in the experiment on SW-620 colon (100 µM); 79.2% (inactive) in the experiment with MCF7 breast (10 µM); 16.5% (inactive) in the experiment on MCF7 breast (100 µM); 82.2% (inactive) in the experiment with HCT-116 colon (10 µM); 33.9% (inactive) with HCT-116 colon (100 µM). Also, the growth in the experiment on HCC-2998 colon (10 µM) was 122% (inactive); with HCC-2998 colon (100 µM), 64.2% (inactive); in the experiment with KM12 colon (10 µM), 90.4% (inactive); in the experiment with KM12 colon (100 µM) it was 40.3% (inactive).

Turning to `COc1cccc2c1C(=O)c1c(O)c3c(c(O)c1C2=O)C[C@@](O)(C(=O)CO)C[C@@H]3OC1CC(N)C(O)C(C)O1` (some centres undefined), the growth is 90.7% (inactive) in the experiment with T-47D breast (0.0025 µM); 13.2% (inactive) in the experiment on T-47D breast (1 µM); 39.5% (inactive) with T-47D breast (2.5 µM); -11.3% (active) in the experiment on T-47D breast (10 µM); 99% (inactive) in the experiment with MDA-MB-435 melanoma (0.0025 µM); 50.1% (inactive) in the experiment with MDA-MB-435 melanoma (1 µM). Moreover, the growth with MDA-MB-435 melanoma (2.5 µM) is 72.5% (inactive); in the experiment with MDA-MB-435 melanoma (10 µM), -83.9% (active); with SW-620 colon (0.0025 µM), 91.7% (inactive); in the experiment on SW-620 colon (1 µM), -1.05% (active); with SW-620 colon (10 µM), 1.93% (active); in the experiment with MCF7 breast (0.0025 µM) it was 71.4% (inactive). Further, the growth in the experiment with MCF7 breast (1 µM) is 18.7% (inactive); with MCF7 breast (2.5 µM) it was 7.74% (active); in the experiment with MCF7 breast (10 µM), 3.37% (active); with HCT-116 colon (0.0025 µM) it was 76.1% (inactive); with HCT-116 colon (1 µM), 8.95% (active); with HCT-116 colon (2.5 µM), 28.1% (inactive). Further, the growth was 2.8% (active) with HCT-116 colon (10 µM); 84.7% (inactive) in the experiment with HCC-2998 colon (0.0025 µM); 59.8% (inactive) in the experiment on HCC-2998 colon (1 µM); -13.3% (active) in the experiment with HCC-2998 colon (2.5 µM); -54.4% (active) with HCC-2998 colon (10 µM); 93.1% (inactive) with KM12 colon (0.0025 µM). Also, the growth was 32.1% (inactive) in the experiment on KM12 colon (1 µM) and 4.23% (active) in the experiment on KM12 colon (10 µM).

Turning to `CSC1SCC2C(=O)N(C)C(C(C)C)C(=O)OCC(NC(=O)c3cnc4ccccc4n3)C(=O)NC(C)C(=O)N(C)C1C(=O)N(C)C(C(C)C)C(=O)OCC(NC(=O)c1cnc3ccccc3n1)C(=O)NC(C)C(=O)N2C` (centres undefined), the growth was -8.25% (active) in the experiment on T-47D breast (10 µM); -48.3% (active) in the experiment on BT-549 breast (10 µM); -82.8% (active) in the experiment on MDA-MB-435 melanoma (10 µM); 1.31% (active) in the experiment on SW-620 colon (10 µM); 2.56% (active) in the experiment on MCF7 breast (10 µM); -29.5% (active) in the experiment on HCT-116 colon (10 µM). The figures for the growth in the experiment on HCC-2998 colon (10 µM) and with KM12 colon (10 µM) were -80.1% (active) and -5.74% (active), respectively.

As for `COC(=O)C1C(O)C(C)C(O)C(C)C=C(C)C2=C3C(=C(C)C(=O)c4c(O)c(c(C)c(OC(C)=O)c43)NC(=O)C(C)=C/C=C\C(C)C(O)C(C)C1O)OCO2` (centres undefined), the growth is 117% (inactive) with T-47D breast (10 µM); 130% (inactive) with MDA-MB-435 melanoma (10 µM); 103% (inactive) in the experiment with SW-620 colon (10 µM); 103% (inactive) with MCF7 breast (10 µM); 96% (inactive) with HCT-116 colon (10 µM); 145% (inactive) in the experiment on HCC-2998 colon (10 µM). Besides, the growth in the experiment on KM12 colon (10 µM) was 103% (inactive).
